Read-out in assay [1]: Collagen III, COL3A1 (gene 1281)
In words: BSK_MyoF_CollagenIII: BioMAP Diversity Plus: MyoF Assay for Collagen III Biomarker Activity (AID 2284239). Conditions: primary human lung fibroblasts. The gist of the method:
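Compounds are added to primary human lung fibroblasts and left for 24 hours. Collagen III is then quantified by ELISA. Analysis takes DMSO as baseline and fits increases in signal.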

A short description of assay [2]: CCTE_Mundy_HCI_hNP1_Casp3_7: CCTE's Caspase-Glo 3/7 Assay in human neuroprogenitor cells for Apoptosis, Mundy Lab (AID 2284240). The procedure, abridged: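 Neuroepithelial-lineage stem cells from WA09 embryonic cells were treated with chemicals after 40–44 h of culture. Twenty-four hours later, caspase-3/7 activation was detected luminescently after a 30 min room-temperature reagent step, with DMSO as baseline.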

A short description of assay [3]: CCTE_Mundy_HCI_Cortical_Synap_Neur_Matur_NeuronCount: CCTE's Synaptogenesis and Neurite Maturation Assay in rat cortical cells for Neuron Count, Mundy Lab (AID 2284242; active means hit-call score of the fitted dose curve at least 0.9, where 1 is the maximum;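 on AC50: hits reduce neuron count versus DMSO baseline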). The gist of the method: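 Neuron number was scored by automated high-content imaging of Hoechst- and MAP2-labelled rat primary cortical cells. Glial growth was arrested with AraC at DIV 5, compounds were applied from DIV 7, and cultures ended at DIV 12.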

Read-out in assay [4]: Interleukin 17F (IL17F), IL17F (gene 112744)
The assay is described as follows: BSK_BT_xIL17F: BioMAP Diversity Plus: BT Assay for Interleukin 17F (IL17F) Biomarker Activity (AID 2284243). The following applies: primary human B cells with PBMC. The gist of the method: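 Measures secreted IL-17F from a human B cell plus PBMC co-culture at 24 h post-dose by Luminex xMAP, with DMSO defining baseline activity.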

Read-out in assay [5]: Actin alpha 1 (ACTA1), ACTA1 (gene 58)
The assay is described as follows: BSK_MyoF_ACTA1: BioMAP Diversity Plus: MyoF Assay for Actin alpha 1 (ACTA1) Biomarker Activity (AID 2284244). The following applies: primary human lung fibroblasts. The gist of the method:
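Lung fibroblasts, human primary, 24 h compound exposure → a-SMA ELISA. Positive-direction fit vs DMSO control.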

Read-out in assay [6]: Interleukin 2 (IL2), IL2 (gene 3558)
In words: BSK_BT_xIL2: BioMAP Diversity Plus: BT Assay for Interleukin 2 (IL2) Biomarker Activity (AID 2284245). The following applies: primary human B cells with PBMC. The gist of the method:
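B cell + PBMC co-culture (human primary), compound added, 24 h incubation; secreted IL-2 measured multiplexed on Luminex xMAP; gain-of-signal fit vs DMSO.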

Read-out in assay [7]: Basic fibroblast growth factor (bFGF), FGF2 (gene 2247)
The assay is described as follows: BSK_MyoF_bFGF: BioMAP Diversity Plus: MyoF Assay for Basic fibroblast growth factor (bFGF) Biomarker Activity (AID 2284246). Conditions: primary human lung fibroblasts. The procedure, abridged: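 ELISA-measured bFGF level serves as the read-out, taken 24 h after chemical dosing of human lung fibroblasts. Values represent signal gain over the DMSO negative control.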

Read-out in assay [8]: Collagen IV, COL4A1 (gene 1282)
The assay is described as follows: BSK_MyoF_CollagenIV: BioMAP Diversity Plus: MyoF Assay for Collagen IV Biomarker Activity (AID 2284247). Conditions: primary human lung fibroblasts. The procedure, abridged: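 Steps: dose human lung fibroblasts; culture 24 h; quantify Collagen IV by ELISA; fit increase versus DMSO control. Parallel SRB total-protein staining (0.1% SRB after 10% TCA fixation, 560 nm) tracks overt cytotoxicity.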

Read-out in assay [9]: Monokine induced gamma interferon (MIG), CXCL9 (gene 4283)
The assay is described as follows: BSK_KF3CT_MIG: BioMAP Diversity Plus: KF3CT Assay for Monokine induced gamma interferon (MIG) Biomarker Activity (AID 2284248). Conditions: primary human keratinocytes with fibroblasts. The gist of the method:
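The assay uses a co-culture of human keratinocytes and foreskin fibroblasts. Measurement occurs 24 hours after dosing, with MIG detected by ELISA and the DMSO control as baseline.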

Assay [10] is described as follows: CCTE_Mundy_HCI_hNP1_CellTiter: CCTE's Cell Titer-Glo 2 Assay in human neuroprogenitor cells for Viability, Mundy Lab (AID 2284241; active means hit-call score of the fitted dose curve at least 0.9, where 1 is the maximum;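 on AC50: a hit is a drop in ATP luminescence versus DMSO meaning reduced viability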). The procedure, abridged: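 Measures ATP content in human neural progenitors derived from WA09 embryonic cells. Read-out at 26.5 hours after dosing, with DMSO serving as the negative control and baseline.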
For orientation: ATP-based viability assays read luminescence as a measure of living cells.

Results filed as inconclusive are left out. Some structures have more than one record in an assay (separate samples or runs), and their calls can disagree. Calls of active or inactive are those of the source. How the source made its calls, unless noted: active means hit-call score of the fitted dose curve at least 0.9, where 1 is the maximum; inactive means score below 0.9.

What is called AC50 is the concentration giving half of the maximal activity seen.

Regarding `O=C(O)C(F)(F)C(F)(F)C(F)(F)C(F)(F)C(F)(F)C(F)(F)C(F)(F)F`, the result in [1], in [2], in assay [3], in [4], in [5] and in [6] was inactive. In addition, the result in assay [7] and in assay [9] was inactive. The AC50 in assay [8] was 31.6 µM (active) [middle of 4 runs].

Take `O=S(=O)(O)C(F)(F)C(F)(F)C(F)(F)C(F)(F)C(F)(F)C(F)(F)C(F)(F)C(F)(F)F`: the result in assay [1], in [2], in [10], in assay [3], in assay [4] and in [5] was inactive. Moreover, the result in assay [6], in assay [7], in assay [8] and in assay [9] was inactive.

`ClC1C(Cl)C(Cl)C(Cl)C(Cl)C1Cl` (stereo unspecified): the half-maximal activity concentration (AC50) in [1] is 30.3 µM (active); in assay [4], 20 µM (active); in [5] it was 28.5 µM (active); in assay [6], 31.9 µM (active). Moreover, the outcome in [1], in [4], in assay [5], in assay [6], in assay [7] and in [8] was inactive.

As for `COP(=O)(OC)OC=C(Cl)Cl`, the call in assay [2] and in assay [10] was inactive. In addition, in assay [3], the AC50 was 81.4 µM (active).

For the molecule `CCC(C)(C)C(=O)OC1=C(c2ccc(Cl)cc2Cl)C(=O)OC12CCCCC2`, the outcome in assay [2], in [10] and in assay [3] was inactive.

With `O=S1OCC2C(CO1)C1(Cl)C(Cl)=C(Cl)C2(Cl)C1(Cl)Cl` (stereo unspecified), the concentration at half-maximal activity (AC50) in assay [2] was 19.4 µM (active); in assay [10], 12 µM (active); in [3], 22.5 µM (active).

As for `CC1(c2ccc(Oc3ccccc3)cc2)OC(=O)N(Nc2ccccc2)C1=O` (stereo unspecified), the result in [2] was inactive. The AC50 in [10] and in assay [3] was 10.9 µM (active) throughout.

For `O=C(O)COc1ccc(Cl)cc1Cl`, the molecule was classed as inactive in [2] and in assay [10].

Turning to `COP(=S)(OC)Oc1ccc([N+](=O)[O-])cc1`, the outcome in assay [2] and in assay [10] was inactive. Also, in assay [3], the half-maximal activity concentration (AC50) was 22.1 µM (active).

On to `CNC(=O)CSP(=S)(OC)OC`, for which the outcome in [2], in assay [10] and in assay [3] was inactive. In addition, in assay [3], the AC50 is 50 µM (active).

Consider `CC1(C)C(C=C(Cl)Cl)C1C(=O)OC(C#N)c1ccc(F)c(Oc2ccccc2)c1` (stereo unspecified), for which the AC50 in [2] was 31.3 µM (active); in assay [3], 49.9 µM (active). For the same molecule, the molecule was called inactive in assay [2] and in assay [10].

`CC(C)N(C(=O)COc1nnc(C(F)(F)F)s1)c1ccc(F)cc1`: the result in assay [2] and in assay [10] was inactive.

Take `O=[N+]([O-])/N=C1\NCCN1Cc1ccc(Cl)nc1`: the call in assay [2] and in [10] was inactive.

Take `CC[C@H](C)[C@H]1O[C@]2(C=C[C@@H]1C)C[C@@H]1C[C@@H](C/C=C(\C)[C@@H](O[C@H]3C[C@H](OC)[C@@H](O[C@H]4C[C@H](OC)[C@@H](O)[C@H](C)O4)[C@H](C)O3)[C@@H](C)/C=C/C=C3\CO[C@@H]4[C@H](O)C(C)=C[C@@H](C(=O)O1)[C@]34O)O2` (tested in a mixture with another compound): the concentration at half-maximal activity (AC50) was 3.64 µM (active) in assay [2], 3.34 µM (active) in assay [10] and 1.55 µM (active) in assay [3].
